Laboratory results from PubChem BioAssay.
Values joined by “and” are separate entries in the source; they are usually repeats but may differ in a detail not shown here. Equal values may be shown once. Values without a mark were called inactive. Active and inactive are the calls of the source.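 The calls were made as follows: active = thallium flux through the channel raised or lowered by more than 3 SD from vehicle-only wells, actives on both sides; inactive = the rest.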

Columns and labels:
Experiment in all cases: BK channel mutant inhibitors and activators – cell-based, U2OS BacMam, thallium flux, beta subunits, selectivity assay, profiling panel (AID 1259406);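 also: initial slope of Thallos dye fluorescence rise after thallium is added; log ratio against the mean of 0.3% DMSO vehicle wells on the same plate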
F380Y/beta2Delta = settings: U2OS BacMam BK variants, at 30 µM
[1] = target: Calcium-activated potassium channel subunit alpha-1 (Homo sapiens) + Leucine-rich repeat-containing protein 26 (Homo sapiens) (UniProt Q12791+Q2I0M4); settings: U2OS BacMam BK variants, F380Y/Slo1WT/gamma1, at 30 µM
R275C = settings: U2OS BacMam BK variants, at 30 µM
R275C/beta1 = settings: U2OS BacMam BK variants, at 30 µM
R275C/beta2Delta = settings: U2OS BacMam BK variants, at 30 µM
F380Y/beta4 = settings: U2OS BacMam BK variants, at 30 µM
R275C/beta4 = settings: U2OS BacMam BK variants, at 30 µM
R275C/Slo1WT/beta2 = settings: U2OS BacMam BK variants, at 30 µM

Chain of Calcium-activated potassium channel subunit alpha-1 (Homo sapiens) + Leucine-rich repeat-containing protein 26 (Homo sapiens) (Q2I0M4 whole entry, looked up, one chain of several): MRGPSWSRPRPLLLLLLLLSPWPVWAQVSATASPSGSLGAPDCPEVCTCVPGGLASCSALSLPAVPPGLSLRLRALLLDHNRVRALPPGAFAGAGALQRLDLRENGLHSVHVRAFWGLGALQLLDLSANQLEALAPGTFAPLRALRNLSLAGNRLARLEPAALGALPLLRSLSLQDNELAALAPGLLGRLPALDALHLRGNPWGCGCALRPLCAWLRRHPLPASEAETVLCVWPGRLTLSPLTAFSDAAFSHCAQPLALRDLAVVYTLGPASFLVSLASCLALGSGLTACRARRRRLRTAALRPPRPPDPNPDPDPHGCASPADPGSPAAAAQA

Structure (SMILES)	log fold change Tl+ flux (F380Y/beta2Delta)	log fold change Tl+ flux [1]	log fold change Tl+ flux (R275C)	log fold change Tl+ flux (R275C/beta1)	log fold change Tl+ flux (R275C/beta2Delta)	log fold change Tl+ flux (F380Y/beta4)	log fold change Tl+ flux (R275C/beta4)	log fold change Tl+ flux (R275C/Slo1WT/beta2)
CN(Cc1cnc2nc(N)nc(N)c2n1)c1ccc(C(=O)N[C@@H](CCC(=O)O)C(=O)O)cc1	-0.018	0.0152	0.0652	-0.0323	0.0014			
COC(=O)C1=C(C)NC(C)=C(C(=O)O[C@@H]2CCCN(Cc3ccccc3)C2)[C@@H]1c1cccc([N+](=O)[O-])c1	-0.042	-0.0108	-0.0526	0.192 (active)	0.191 (active)	-0.0532	-0.0168	-0.0109
CCc1nn(CCCN2CCN(c3cccc(Cl)c3)CC2)c(=O)n1CCOc1ccccc1	-0.507 (active)	0.00963	-0.055	0.378 (active)	0.156 (active)	-0.446 (active)	0.207 (active)	-0.00757
Cc1cccc(C)c1NC(=O)C(C)N (configuration not stated)	0.0308	-0.00222	0.0212	-0.0204	-0.0462	0.00908	-0.0241	0.0922 (active)
CN(C)CC/C=C1/c2ccccc2COc2ccc(CC(=O)O)cc21	0.053	0.00396	-0.0501	0.0368	0.00503	0.0784	0.0335	0.0239
CC(C)(O)c1ccccc1CC[C@@H](SCC1(CC(=O)O)CC1)c1cccc(/C=C/c2ccc3ccc(Cl)cc3n2)c1	0.312 (active)	0.354 (active)	0.131 (active)	0.782 (active)	0.293 (active)	0.64 (active)	0.977 (active)	0.13 (active)
CN(CCOc1ccc(NS(C)(=O)=O)cc1)CCc1ccc(NS(C)(=O)=O)cc1	0.0285	-0.0274	-0.101	0.0214	-0.0483	0.0111	-9.6e-05	-0.00913
CN(CCCN1c2ccccc2CCc2ccccc21)CC(=O)c1ccc(Cl)cc1	-0.0465	0.00396	-0.00393	0.055	0.0142	0.0103	0.0763	-0.0536
CN(C)CCCSc1ccccc1NC(=O)/C=C/c1ccccc1	0.0654	0.0123	0.063	0.0477	0.0394			
CN1CCC(=C2c3ccccc3CCc3sccc32)CC1	-0.0147	0.0222	-0.0315	0.0886	0.0371			
CC1CCN(CCCC(=O)c2ccc(F)cc2)CC1	0.0189	0.000816	0.0359	-0.0458	0.0277			
COc1ccc(CC2c3cc(OC)c(OC)cc3CC[N+]2(C)CCC(=O)OCCCCCOC(=O)CC[N+]2(C)CCc3cc(OC)c(OC)cc3C2Cc2ccc(OC)c(OC)c2)cc1OC (configuration not stated)	-0.00992	-0.0136	-0.0147	0.0284	-0.0198			
Cc1ccc(NC(=O)c2ccc(CN3CCN(C)CC3)cc2)cc1Nc1nccc(-c2cccnc2)n1	0.0732	-0.0387	-0.00147	0.00665	0.0291			
COc1ccccc1N1CCN(CC(O)COc2cccc3ccccc23)CC1 (configuration not stated)	-0.0539	0.00615	-0.067	0.198 (active)	-0.0952	-0.114 (active)	0.167 (active)	-0.0505
c1cnc(N2CCN(Cc3ccc4c(c3)OCO4)CC2)nc1	-0.0184	0.0386	-0.0353	0.0391	-0.006			
Cc1cn([C@H]2C=C[C@@H](CO)O2)c(=O)[nH]c1=O	0.00122 and 0.00603	0.0426 and -0.00611	-0.1 and -0.00698	-0.02 and 0.0272	-0.0201 and 0.00371	-0.027 and 0.00706	0.0202 and -0.00131	0.0395 and 0.0392
CC(C(=O)O)c1ccc(CC2CCCC2=O)cc1 (configuration not stated)	-0.0349	-0.0398	-0.0259	0.00328	0.0267	-0.0649	-0.000172	0.00782
CCc1oc2ccccc2c1C(=O)c1cc(Br)c(O)c(Br)c1	0.479 (active)	0.428 (active)	0.0187	0.704 (active)	0.431 (active)	0.628 (active)	0.722 (active)	0.347 (active)
O=C(O)/C=C/c1ccc(Cn2ccnc2)cc1	-0.0133	-0.0199	0.0013	0.0161	0.00561	0.00948	-0.0096	0.0187
CCN(CC)CC1CCCCN1CC(=O)N1c2ccccc2C(=O)Nc2cccnc21 (configuration not stated)	0.0497	0.0283	-0.0778	0.0108	0.0199	-0.01	0.0303	0.0393
O=C1N(c2ccccc2)c2ccccc2C1(Cc1ccncc1)Cc1ccncc1	-0.0915	-0.0557	-0.00568	0.0135	0.00649	-0.0921	-0.0197	-0.0252
